Measurements: PubChem BioAssay (Tox21)
Results filed as inconclusive are left out. A number with no mark means an inactive call. Calls come from the whole dose curve.

Target: Acetylcholinesterase (Homo sapiens) (UniProt P22303)
Test: Acetylcholinesterase (AChE) small molecule antagonists: colormetric cell-based qHTS assay (AID 1347395); note: nearly all actives have a fitted effect of over 30% in size
Settings: SH-SY5Y cells AChE activity, colorimetric (Ellman); series mostly up to 115 µM; activity, negative = inhibition: at the top concentration
Procedure, shortened: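 Endogenous AChE of human neuroblastoma SH-SY5Y cells was measured with an Ellman-type DTNB/acetylthiocholine mix. Compound pretreatment lasted 30 min at 37 C; substrate reaction ran 90 min at 37 C.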
% is set by controls: 0 for no effect and ±100 for the full control effect.

Sequence of Acetylcholinesterase (Homo sapiens) (P22303 whole entry, looked up): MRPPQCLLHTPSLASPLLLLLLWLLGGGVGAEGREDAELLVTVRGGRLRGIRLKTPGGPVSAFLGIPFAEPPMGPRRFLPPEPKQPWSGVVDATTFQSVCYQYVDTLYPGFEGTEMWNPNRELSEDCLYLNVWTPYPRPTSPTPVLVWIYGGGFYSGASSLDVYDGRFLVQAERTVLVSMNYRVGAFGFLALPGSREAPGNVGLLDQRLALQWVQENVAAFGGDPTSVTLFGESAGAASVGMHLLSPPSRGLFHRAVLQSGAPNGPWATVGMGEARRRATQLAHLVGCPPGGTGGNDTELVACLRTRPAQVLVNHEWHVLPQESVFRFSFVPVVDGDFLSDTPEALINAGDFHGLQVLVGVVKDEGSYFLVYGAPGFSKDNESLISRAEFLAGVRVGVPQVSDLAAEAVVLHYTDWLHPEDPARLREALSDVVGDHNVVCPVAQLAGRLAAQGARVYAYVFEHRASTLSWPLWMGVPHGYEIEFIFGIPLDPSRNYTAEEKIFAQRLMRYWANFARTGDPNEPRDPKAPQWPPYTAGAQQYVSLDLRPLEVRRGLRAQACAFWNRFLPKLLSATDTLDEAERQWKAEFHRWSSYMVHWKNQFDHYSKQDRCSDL

| Compound | activity, negative = inhibition |
| --- | --- |
| O=C(/N=N/C(=O)OCc1ccccc1)OCc1ccccc1 | -3.65% |
| CCO[Si](C)(OCC)OCC | 0.105% |
| CN(C)CCN(C)CCO | 2.79% |
| CCCC(=O)OCC | -1.17% |
| CC(=O)S[C@@H]1CC2=CC(=O)CC[C@]2(C)[C@H]2CC[C@@]3(C)[C@@H](CC[C@@]34CCC(=O)O4)[C@H]12 | 5.21% |
| COC(C)=O | 3.17% |
| COC(=O)C1=C(C)NC(C)=C(C(=O)OC(C)(C)CN(C)CCC(c2ccccc2)c2ccccc2)C1c1cccc([N+](=O)[O-])c1 (centres undefined) | 0.337% [at 52.9 µM] |
| CCC(CC)CO | 1.78% |
| C[C@@H](O)[C@H]1C(=O)N2C(C(=O)O)=C([C@H]3CCCO3)S[C@H]12 | -4.21% [at 52.9 µM] |
| COC(OC)(C(=O)c1ccccc1)c1ccccc1 | 2.22% |
| CCCCCc1ccco1 | 1.21% [at 52.9 µM] |
| OCCCO | 0.599% |
| Nc1cc(C(=O)O)c(O)c(S(=O)(=O)O)c1 | 2.33% |
| CCN(CC)CC | 1.62% |
| O=C(Oc1cccc2cccnc12)c1ccccc1 | 3% [at 52.9 µM] |
| O=C(O)CNC(=O)CNC(=O)CNC(=O)CSC(=O)c1ccccc1 | 0.316% [at 52.9 µM] |
| O=C1CC[C@@H](C(=O)O)N1 | -1.89% [at 52.9 µM] |
| CC(=O)c1cnccn1 | 1.02% |
| C[C@@H](O)[C@H](N)C(=O)O | 2.29% [at 23.6 µM] |
| FC1(F)C(F)(F)C(F)(F)C2(F)C(F)(C1(F)F)C(F)(F)C(F)(F)C1(F)C(F)(F)C(F)(F)C(F)(F)C(F)(F)C12F (centres undefined) | 0.841% |

| Compound | activity, negative = inhibition |
| --- | --- |
| C=C(C)C(=O)OCCOCCOC(=O)C(=C)C | -0.746% |
| CNC(=O)c1cnn(-c2nc(N)c3ncn([C@@H]4O[C@H](CO)[C@@H](O)[C@H]4O)c3n2)c1 | 2.03% [at 52.9 µM] |
| CCCCCCCCCCCCN(CCCCCCCCCCCC)CCCCCCCCCCCC | 0.385% |
| C=CC(=O)OCCOCC(CC)(COCCOC(=O)C=C)COCCOC(=O)C=C | -2.03% |
| Cc1cn[nH]c1 | -1.94% [at 52.9 µM] |
| O=C(NN1CCCC1)NS(=O)(=O)c1ccc(Cl)cc1 | 1.82% [at 52.9 µM] |
| CC/C=C\CCCCO | -0.769% |
| CC(=O)OCC(=O)[C@@]1(OC(C)=O)[C@@H](C)C[C@H]2[C@@H]3C[C@H](F)C4=CC(=O)C=C[C@]4(C)[C@@]3(F)[C@@H](O)C[C@@]21C | 0.0998% [at 52.9 µM] |
| O=C1CCCN1C1CCCCC1 | -2.01% |
| COC(=O)C1CC(=O)C(C(=O)OC)CC1=O (centres undefined) | 2.2% [at 10.5 µM] |
| CN(C)C(=O)Nc1ccc(Oc2ccc(Cl)cc2)cc1 | 1.37% |
| CC1(C)[C@@H](O)CC[C@]2(C)[C@H]3C(=O)C=C4[C@@H]5C[C@@](C)(C(=O)O)CC[C@]5(C)CC[C@@]4(C)[C@]3(C)CC[C@@H]12 | 0.818% |
| Cc1cccc(N(C)C)c1 | -4.99% |
| CCCc1ccc(N)cc1 | -0.896% |
| Cc1nc(-c2ccc3c(c2)CCN(CCC2CCC(NC(=O)/C=C/c4ccc(F)cc4)CC2)CC3)no1 (centres undefined) | 0.465% [at 52.9 µM] |
| OCCN1CCOCC1 | 3.13% |
| CCCCCCCCCCCCCC=O | 1.02% [at 10.5 µM] |
| O=S1(=O)CCCC1 | 3.21% |
| CN(Cc1ccc(C(C)(C)C)cc1)Cc1cccc2ccccc12 | 1.35% [at 52.9 µM] |
